Screening data deposited in PubChem by National Center for Advancing Translational Sciences (NCATS).
HEK293 tox: Cytotoxic Profiling in HEK 293 Cell Line of Diverse Libraries Using Quantitative High-Throughput Screening; HEK 293 viability, ATP luminescence (CellTiter-Glo), 48-72 h; Potency, µM (highest dose often 115 µM), most hits filed as inhibitors; 6.6% of 94,000 active; note: nearly all actives have a fitted effect of over 60% in size
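HEK 293 cells at 250 cells/well were exposed to compounds by pintool transfer for 48 or 72 hr at 37 degree Celsius, 5% CO2. Viability was read as ATP-coupled luminescence with CellTiter-Glo after 10 min at room temperature.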
hNpr1 antagonist: Natriuretic polypeptide receptor (hNpr1) antagonism - Primary qHTS. Atrial natriuretic peptide receptor 1 (Homo sapiens), P16066. HEK293 hNpr1 GloSensor cGMP, ANP-stimulated luminescence. Potency, µM (highest dose often 46.3 µM), actives largely listed as inhibitors. 1.6% of 76,000 active. AID 1347048, 2019; calls by dose curve; note: nearly all actives have a fitted effect of over 60% in size
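Compound pre-incubated 30 min at room temperature on GloSensor-loaded HEK293 cells stably carrying hNpr1 and the pGS-40F cGMP biosensor. Stimulation uses hNppA at 0.1 nM final; luminescence is taken at baseline and 20 min post-agonist.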
NIH3T3 tox: Cytotoxic Profiling in NIH 3T3 Cell Line of Diverse Libraries Using Quantitative High-Throughput Screening; 4.3% of 94,000 active; NIH 3T3 viability, CellTiter-Glo ATP luminescence, 48-72 h; Potency, µM (top dose mostly 96.7 µM), hits mostly inhibitors; AID 1345082, 2018; note: nearly all actives have a fitted effect of over 55% in size
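Cytotoxicity is measured as loss of cellular ATP: NIH 3T3 cells (400/well) are exposed to compound for 48 or 72 hr at 37 °C, then CellTiter-Glo luminescence is imaged after 10 min at room temperature.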
FLuc inh: Firefly luciferase inhibition profiling of diverse chemical library using quantitative high-throughput screening | Luciferin 4-monooxygenase (Photinus pyralis), P08659 | purified P. pyralis luciferase, luminescence, biochemical | AID 1347043, 2019 | Potency, µM (doses to about 115 µM), hits mostly inhibitors | 2.5% of 76,000 active; note: nearly all actives have a fitted effect of over 65% in size
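Purified P. pyralis luciferase (10nM final) in 50mM Tris acetate pH 7.5, 10mM Mg acetate, 0.01% Tween-20, 0.05% BSA with 10uM D-luciferin and 10uM ATP. Compounds titrated qHTS. Luminescence imaged on CCD.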
Npr1 antag conf: Natriuretic polypeptide receptor (hNpr1) antagonism - Confirmation; AID 1347044, 2019; shares compounds with hNpr1 antagonist; HEK293 hNpr1 cGMP GloSensor luminescence, ANP-stimulated; Potency, µM (top dose mostly 57.6 µM), actives largely listed as inhibitors; 76% of 1,400 active; calls by dose curve; note: nearly all actives have a fitted effect of over 70% in size
Npr2 selectivity: Natriuretic polypeptide receptor (hNpr2) antagonism - Subtype selectivity assay | HEK293 hNpr2 GloSensor cGMP luminescence, CNP-stimulated | 67% of 1,400 active | shares compounds with hNpr1 antagonist | Potency, µM (highest dose often 57.6 µM), most hits filed as inhibitors | AID 1347046, 2019; calls by dose curve; note: nearly all actives have a fitted effect of over 70% in size
Target sequence (P20594 whole entry, looked up): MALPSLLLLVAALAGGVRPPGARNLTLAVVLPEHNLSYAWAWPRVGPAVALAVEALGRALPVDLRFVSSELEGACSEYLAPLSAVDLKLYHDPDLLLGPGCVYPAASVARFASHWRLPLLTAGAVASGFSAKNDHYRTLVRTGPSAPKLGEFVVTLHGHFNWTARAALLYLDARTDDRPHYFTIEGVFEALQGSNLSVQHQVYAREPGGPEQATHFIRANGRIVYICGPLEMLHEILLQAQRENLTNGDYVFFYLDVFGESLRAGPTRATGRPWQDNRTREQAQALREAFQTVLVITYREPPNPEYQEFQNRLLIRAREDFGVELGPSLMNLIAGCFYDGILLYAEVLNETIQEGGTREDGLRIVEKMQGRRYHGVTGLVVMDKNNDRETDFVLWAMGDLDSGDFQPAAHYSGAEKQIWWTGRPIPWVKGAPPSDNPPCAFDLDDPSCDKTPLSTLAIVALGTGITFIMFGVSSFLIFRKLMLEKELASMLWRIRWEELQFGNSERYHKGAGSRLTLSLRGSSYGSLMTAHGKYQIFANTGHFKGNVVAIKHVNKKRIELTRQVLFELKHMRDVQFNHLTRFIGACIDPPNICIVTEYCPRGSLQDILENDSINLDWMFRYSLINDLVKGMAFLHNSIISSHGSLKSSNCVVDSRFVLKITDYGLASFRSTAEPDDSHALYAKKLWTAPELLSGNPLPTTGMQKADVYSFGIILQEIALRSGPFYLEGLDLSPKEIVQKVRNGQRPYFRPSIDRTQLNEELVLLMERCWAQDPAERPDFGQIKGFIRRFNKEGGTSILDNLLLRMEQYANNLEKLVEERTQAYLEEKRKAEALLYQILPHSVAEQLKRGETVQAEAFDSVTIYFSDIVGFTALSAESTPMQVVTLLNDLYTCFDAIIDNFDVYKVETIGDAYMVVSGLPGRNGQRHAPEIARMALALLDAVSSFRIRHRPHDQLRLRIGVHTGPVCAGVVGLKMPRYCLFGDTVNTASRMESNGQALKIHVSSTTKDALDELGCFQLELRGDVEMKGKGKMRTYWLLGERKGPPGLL
FLuc counter: Natriuretic polypeptide receptor (hNpr1) antagonism - Confirmation firefly luciferase (FLuc) inhibition counterscreen; shares compounds with hNpr1 antagonist; purified FLuc enzyme, luminescence, Km substrate; Potency, µM (top dose mostly 57.6 µM), actives largely listed as inhibitors; 0.7% of 1,400 active; AID 1347047, 2019
GloSensor ctrl: Natriuretic polypeptide receptor (hNpr1) antagonism - Counterscreen GloSensor control cell line | Potency, µM (doses to about 57.6 µM), hits mostly inhibitors | 69% of 1,400 active | HEK293 GloSensor cGMP, SNP-stimulated, luminescence | shares compounds with hNpr1 antagonist | AID 1347051, 2019; calls by dose curve; note: nearly all actives have a fitted effect of over 70% in size
A number is an active result; ! = not confirmed by another sample. Only some compounds are listed: those with a hit (about 11% of all), similar ones and a draw of the others. Unless noted, calls come from the whole dose curve; as a rule, active = well fitted curve in the direction sought with a large enough effect; inconclusive = small, poorly fitted or top-dose-only effect, or another doubt; inactive = no such curve, though single readings can be large; an effect the other way counts as inactive or inconclusive.

Screening CC(=O)N1CCC(N2CCC(Cc3ccc(CCC(=O)N(C)C)cc3)CC2)CC1 returned HEK293 tox inactive and NIH3T3 tox inactive.
For CCC(C)NC(=O)N1CCC2(CC1)CN(Cc1ccc(OC)cc1)C2=O (stereo unspecified) the results were HEK293 tox inactive and NIH3T3 tox inactive.
Screening O=C(Nc1cccc2ccccc12)O[C@@H]1CO[C@H]2[C@@H]1OC[C@@H]2NS(=O)(=O)Cc1ccccc1 returned HEK293 tox inactive, hNpr1 antagonist inactive, NIH3T3 tox inactive and FLuc inh inactive.
`Cc1ccc(S(=O)(=O)N2CCCC(CCC(=O)N3CCCCC3)C2)cc1` (stereo unspecified) gave HEK293 tox inconclusive, hNpr1 antagonist 12.6µM, NIH3T3 tox inconclusive, FLuc inh inactive, Npr1 antag conf inconclusive, Npr2 selectivity inconclusive, FLuc counter inactive and GloSensor ctrl inconclusive.
For CC(C)NC(=O)NC[C@H]1O[C@@H](CC(=O)N2CCc3ccccc32)[C@H](O)[C@@H]1O the results were HEK293 tox inactive, hNpr1 antagonist inactive, NIH3T3 tox inconclusive and FLuc inh inactive.
For O=C([C@H]1CCCN1C(=O)Cc1ccccn1)N1CCC(N2CCOC2=O)CC1 the results were HEK293 tox inactive and NIH3T3 tox inactive.
Screening COC(=O)[C@@H]1Cc2c([nH]c3ccccc23)[C@H]2C[C@@H](NCCCn3ccnc3)C[C@@H](c3ccccc3F)N21 returned HEK293 tox inconclusive, hNpr1 antagonist inactive, NIH3T3 tox 7.1µM, FLuc inh inactive, Npr1 antag conf inactive, Npr2 selectivity inactive, FLuc counter inactive and GloSensor ctrl inactive.
CC(C)CCN1CCC(N2CCN(C(=O)c3cccc(Br)c3)CC2)C1=O (stereo unspecified) was read as HEK293 tox inactive, hNpr1 antagonist inactive, NIH3T3 tox inactive and FLuc inh inactive.
For COc1ccc(C(=O)NC2CCCN(CCn3nc4n(c3=O)CCCC4)C2)cc1 (stereo unspecified) the results were HEK293 tox inactive and NIH3T3 tox inactive.
COc1ccc(-c2ccc(C(=O)N3CCN([S+](=O)([O-])c4cccs4)CC3)cc2)nn1 was read as HEK293 tox inconclusive and NIH3T3 tox inactive.
COc1ccc(S(=O)(=O)N2CCc3c(C(=O)Nc4cccc(C)c4)cccc32)cc1 was read as HEK293 tox 17.8µM, hNpr1 antagonist inconclusive, NIH3T3 tox inconclusive, FLuc inh inactive, Npr1 antag conf inconclusive, Npr2 selectivity inconclusive, FLuc counter inactive and GloSensor ctrl inconclusive.
Screening O=C(CN1C(=O)NC(c2ccc(Cl)cc2)C2=C1COC2=O)Nc1ccc(F)c(Cl)c1 (stereo unspecified) returned HEK293 tox inconclusive, hNpr1 antagonist inconclusive, NIH3T3 tox 40µM, FLuc inh inactive, Npr1 antag conf inconclusive, Npr2 selectivity inconclusive, FLuc counter inactive and GloSensor ctrl inconclusive.
For CCc1cc(=O)n(CC(=O)N2CCN(c3ccccc3OC)CC2)c(-c2ccccc2)n1 the results were HEK293 tox 39.8µM, hNpr1 antagonist inactive, NIH3T3 tox inconclusive, FLuc inh inactive, Npr1 antag conf inconclusive, Npr2 selectivity inactive, FLuc counter inactive and GloSensor ctrl inactive.
Screening CCC(C)C(=O)N1CCC2(CC1)NCCc1c2[nH]c2ccccc12 (stereo unspecified) returned HEK293 tox inactive, hNpr1 antagonist inactive, NIH3T3 tox inactive and FLuc inh inactive.
`COc1ccc2nc3n(c2c1)[C@@H](CNCc1ccc(C(=O)O)cc1)COC3` gave HEK293 tox inactive, hNpr1 antagonist inactive, NIH3T3 tox inactive and FLuc inh inactive.
Screening CCc1ccc(C(=O)N2CCC(Cc3nc(-c4ccc(F)cc4)no3)CC2)cc1 returned HEK293 tox inconclusive, hNpr1 antagonist 1.3µM, NIH3T3 tox inconclusive, FLuc inh inactive, Npr1 antag conf 1.5µM, Npr2 selectivity 1.7µM, FLuc counter inactive and GloSensor ctrl 1.5µM.
For O=C(CCc1ccccc1)N1CC(Oc2ccc(-c3noc(C4CC4)n3)cc2)C1 the results were HEK293 tox 28.2µM, hNpr1 antagonist 14.1µM, NIH3T3 tox inconclusive, FLuc inh inactive, Npr1 antag conf 15.3µM, Npr2 selectivity 17.2µM, FLuc counter inactive and GloSensor ctrl 15.3µM.
For CC(=O)Oc1c(-c2ccc(NC(=O)C3CC3)cc2)c(-c2ccc3c(c2)OCO3)nn1-c1cccc(C)c1 the results were HEK293 tox inconclusive, hNpr1 antagonist inactive, NIH3T3 tox inconclusive and FLuc inh inactive.
`O=C(c1[nH]nc2c1CCc1ccccc1-2)N1CCC(c2noc(-c3cccnc3)n2)C1` (stereo unspecified) gave HEK293 tox 35µM, hNpr1 antagonist 13µM, NIH3T3 tox inconclusive, FLuc inh inactive, Npr1 antag conf 22µM, Npr2 selectivity 24µM, FLuc counter inactive and GloSensor ctrl 22µM.
Screening Cc1c(-c2ccccc2F)[nH]c2ccc(CNC(=O)CCC3=NNC(=O)CC3)cc12 returned HEK293 tox inconclusive, hNpr1 antagonist inactive, NIH3T3 tox inconclusive and FLuc inh inconclusive.
For Cn1ncc2c(C(=O)NC3CCOCC3)cc(-c3cccc(F)c3)nc21 the results were HEK293 tox inactive and NIH3T3 tox inactive.
For CC(=O)Nc1ccccc1-c1nccc2c(=O)cc(N(C)c3ccccc3)oc12 the results were HEK293 tox inactive, hNpr1 antagonist inactive, NIH3T3 tox inconclusive and FLuc inh inactive.
